Source: PubChem BioAssay (NCATS)
Inconclusive results are not listed. Calls of active or inactive are those of the source. Unless noted, calls follow the shape of the dose curve; as a rule, active = well fitted curve in the direction sought with a large enough effect; inconclusive = small, poorly fitted or top-dose-only effect, or another doubt; inactive = no such curve, though single readings can be large; an effect the other way counts as inactive or inconclusive.

Assays:
[1] = target: Lysosomal acid glucosylceramidase (Homo sapiens) (UniProt P04062); assay: Glucocerebrosidase-p2 (AID 348; in the data active = potency below about 10 µM; also: potency is read from the fitted curve at half-maximal effect); conditions: purified GBA, blue fluorogenic substrate, 40 min
Procedure, shortened: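 Compounds titrated from 0.6 nM upwards against 0.2 nM enzyme in pH 5.9 citric acid/KH2PO4, taurocholate, tween-20; blue fluorogenic substrate 80 uM, 40 min room temperature, stopped and read Ex 365/Em 440 for AC50.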

[2] = AP1 Signaling Pathway (AID 357; active = well fitted curve in either direction with a large enough effect, not every such curve was filed as active; also: % is scaled to controls: 0 for no effect and ±100 for the full control effect); conditions: ME-180 AP-1-bla reporter, EGF-induced, beta-lactamase ratio, 5 h; at 7.69 µM (top of the series) unless noted
Procedure, shortened: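 AP-1-bla ME-180 cells with beta-lactamase reporter under AP-1 response element, stimulated with EC50 EGF; compounds titrated, 5 hours at 37 degrees Celsius. CCF4 read at 460/530 nm ratio; positive and negative modulators judged by AC50.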

[3] = Stat Signaling Pathway (AID 446; active = well fitted curve in either direction with a large enough effect, not every such curve was filed as active;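 also: ME-180 cervical cancer cells given 40 pM IL-6 alongside compound; SIE-controlled beta-lactamase reporter measured as 460/530 nm FRET emission ratio; % is scaled to controls: 0 for no effect and ±100 for the full control effect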); conditions: ME-180 SIE beta-lactamase reporter, IL-6 stimulated, 5 h; series mostly up to 7.69 µM
Procedure, shortened: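 ME-180 cells carrying a SIE-driven beta-lactamase reporter are stimulated with 40 pM IL-6 for 5 h at 37C in the presence of compound. The 460/530 nm FRET substrate ratio is read after 2.5 h at RT. Data are normalised to 300 pM IL-6 and to 125 nM JAK inhibitor controls.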

[4] = target: Glucocorticoid receptor (Homo sapiens) (UniProt P04150); assay: GR-GFP Redistribution (AID 450;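 active = compounds whose dose series gives a full or clear partial fitted curve of increased nuclear translocation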; also: potency is read from the fitted curve at half-maximal effect); conditions: U2OS GR-GFP nuclear translocation, laser cytometry, 2 h
[5] = target: Glucocorticoid receptor (Homo sapiens) (UniProt P04150); assay: GR-EFC Redistribution (AID 451; calls by dose curve; also: potency is read from the fitted curve at half-maximal effect); conditions: CHO-K1 GR-EFC translocation, beta-gal luminescence, 2 h
Procedure, shortened: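 Translocation of GR-ED fusion to nuclear EA restores b-gal, read by luminescence after 1 h room-temperature detection. Engineered CHO-K1 biosensor cells, 1,000/well, exposed 2 h at 37 C to titrations up to 46 uM final.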

[6] = target: Mitogen-activated protein kinase 10 (Mus musculus) (UniProt Q61831); assay: JNK3 AlphaScreen Assay (AID 530; active = well fitted curve in either direction with a large enough effect, not every such curve was filed as active;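 also: kinase came from lysate of stimulated human HepG2 cells; signal reports phosphorylation of biotinylated GST-cJun 1-79 at Ser73 with 10 µM ATP; % is scaled to controls: 0 for no effect and ±100 for the full control effect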); conditions: JNK3 lysate, c-Jun phosphorylation; series mostly up to 57.1 µM
Procedure, shortened: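 Compound titrations were preincubated 15 minutes at room temperature with substrate, antibody and pre-activated JNK3-containing HepG2 lysate. Reactions were started with 10 uM ATP and stopped with EDTA-containing bead buffer for AlphaScreen detection.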

[7] = target: 3',5'-cyclic-AMP phosphodiesterase 4B (Homo sapiens) (UniProt Q07343); assay: qHTS Assay for Inhibitors of PDE-IV (AID 607; active = well fitted activation curve with a large enough effect in the main read-out, with a control signal flat, not every such curve was filed as active; also: % of control where 0% means no effect); conditions: HEK293 ACTOne CNG channel cells, membrane potential fluorescence; series mostly up to 22.9 µM
Procedure, shortened: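 HEK293 ACTOne cells with CNG channel (1000/well), endogenous PDE4; membrane potential dye, compounds up to 22.9 uM final. Fluorescence Ex 535/Em 590; RO 20-1724 (100 uM final) as reference.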

[8] = target: Cytochrome P450 3A4 (Homo sapiens) (UniProt P08684); assay: qHTS Assay for Activators of Cytochrome P450 3A4 (AID 885); conditions: recombinant CYP3A4, Luciferin-PPXE luminescence, 60 min; series mostly up to 57.1 µM; also: nearly all actives have a fitted effect of over 65% in size
Procedure, shortened: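 Human CYP3A4 (20 nM) with Luciferin-PPXE at 25 uM (its KM) in 200 mM KPO4; 10 min compound preincubation, then NADPH regeneration and 60 min reaction at RT. Luciferin read by luminescence; normalized to 57 uM ketoconazole full inhibition.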

[9] = target: Cytochrome P450 2C19 (Homo sapiens) (UniProt P33261); assay: qHTS Assay for Inhibitors and Substrates of Cytochrome P450 2C19 (AID 899); conditions: recombinant CYP2C19, luciferin-H EGE luminescence; series mostly up to 57.1 µM; also: potency is read from the fitted curve at half-maximal effect; nearly all actives have a fitted effect of over 60% in size
Procedure, shortened: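 5nM enzyme + 10uM Luciferin-H EGE (=KM), 50mM KPO4; cpd pin-transferred, 10 min 37C; NADPH regen, 60 min 37C; stopped w/ luciferin detection reagent, 20 min; luminescence. Normalized to 57uM ketoconazole (AC100).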

[10] = target: Rap guanine nucleotide exchange factor 3 (Homo sapiens) (UniProt O95398); assay: Confirmatory qHTS for agonist of cAMP-regulated guanine nucleotide exchange factor 3 (EPAC1) (AID 1645881); conditions: EPAC1 Rap1B BODIPY-GDP exchange fluorescence; series mostly up to 154 µM;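 also: EPAC1 catalysed release of BODIPY-GDP from Rap1B seen as fluorescence loss; 100% = effect of cAMP agonist control; nearly all actives have a fitted effect of over 75% in size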
[11] = target: Rap guanine nucleotide exchange factor 4 (Homo sapiens) (UniProt Q8WZA2); assay: Confirmatory qHTS for agonist of cAMP-regulated guanine nucleotide exchange factor 4 (EPAC2) (AID 1645884); conditions: EPAC2 GEF activity, Rap1B-BODIPY-GDP fluorescence; series mostly up to 154 µM;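 also: nucleotide exchange releases bodipy-GDP from Rap1 and this lowers its fluorescence; % is scaled to controls: 0 for no effect and ±100 for the full control effect; nearly all actives have a fitted effect of over 65% in size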
[12] = target: Rap guanine nucleotide exchange factor 4 (Homo sapiens) (UniProt Q8WZA2); assay: Confirmatory qHTS for antagonist of cAMP-regulated guanine nucleotide exchange factor 4 (EPAC2) (AID 1645885); conditions: EPAC2 Rap1B-BODIPY-GDP exchange fluorescence, biochemical; series mostly up to 12.7 µM; also: nearly all actives have a fitted effect of over 25% in size; also: potency is read from the fitted curve at half-maximal effect; as to activity change, negative = inhibition: % is scaled to controls: 0 for no effect and ±100 for the full control effect
[13] = target: Rap guanine nucleotide exchange factor 3 (Homo sapiens) (UniProt O95398); assay: Counterscreen qHTS for agonist of cAMP-regulated guanine nucleotide exchange factor 3 (EPAC1) (AID 1645889); conditions: EPAC1 Rap1B-BODIPY-GDP exchange, fluorescence; series mostly up to 154 µM; also: % of control where 0% means no effect; nearly all actives have a fitted effect of over 40% in size
Procedure, shortened: (§1)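 Rap1B-BODIPY-GDP 250 nM + GDP 50 uM; cpds 7-pt, final 9.74 nM–152 uM (activator mode) or from 7.32 nM upwards (inhibitor mode); RT; FI 480/540 nm at 5 and 30 min, then ± cAMP, reread.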

[14] = target: Rap guanine nucleotide exchange factor 3 (Homo sapiens) (UniProt O95398); assay: Counterscreen qHTS for antagonist of cAMP-regulated guanine nucleotide exchange factor 3 (EPAC1) (AID 1645888); conditions: Rap1B-BODIPY-GDP nucleotide exchange, fluorescence; series mostly up to 154 µM;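 also: fluorescence loss as bound BODIPY-GDP is released from Rap1B; % of control where 0% means no effect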
Procedure, shortened: as §1

[15] = target: Cytochrome P450 3A4 (Homo sapiens) (UniProt P08684); assay: qHTS Assay for Inhibitors and Substrates of Cytochrome P450 3A4 (AID 884); conditions: recombinant CYP3A4, Luciferin-PPXE luminescence; series mostly up to 57.1 µM; also: potency is read from the fitted curve at half-maximal effect; nearly all actives have a fitted effect of over 50% in size
Procedure, shortened: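 20 nM human CYP3A4 with 25 uM Luciferin-PPXE (at KM) in 200 mM KPO4, preincubated 10 min with compound; NADPH regeneration started a 60 min RT reaction. Luciferin detected by luminescence, normalized to 57 uM ketoconazole as full inhibition.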

[16] = Confirmation and Secondary Assay for Modulators of Hemoglobin Beta Chain Splicing at IVS2 654 locus (AID 910); conditions: HeLa EGFP-654 splicing reporter, GFP fluorescence, 48 h; series mostly up to 46.1 µM;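 also: HeLa cells stably carrying EGFP split by mutant beta-globin IVS2-654 intron; per-well total GFP intensity by laser scanning cytometry after 2-day treatment; % of control where 0% means no effect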
Procedure, shortened: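 Readout: per-well total peak green fluorescence (488 nm ex, 500–520 nm em) from objects 5–250 µm, reflecting correct splicing of an EGFP-654 reporter. Compounds were applied for 2 days at 37 °C to overnight-plated HeLa EGFP-654 cells; controls were DMSO and 500 nM IVS2-654 PNA.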

[17] = Confirmation and Secondary Assay for Modulators of Hemoglobin Beta Chain Splicing at IVS2 705 locus (AID 930); conditions: HeLa EGFP-705 splicing reporter, GFP fluorescence, 48 h; series mostly up to 46.1 µM;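 also: HeLa cells stably expressing the EGFP-705 splicing reporter; % of control where 0% means no effect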
Procedure, shortened: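 Restored EGFP fluorescence after 2-day compound exposure reports splicing correction in IVS2-705 EGFP reporter HeLa cells; positive control was 500 nM splice-blocking PNA oligo. Signal measured as well total peak GFP intensity (488 nm excitation).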

[18] = target: Cytochrome P450 1A2 (Homo sapiens) (UniProt P05177); assay: p450-cyp1a2 (AID 410; calls by dose curve; also: potency is read from the fitted curve at half-maximal effect); conditions: recombinant CYP1A2, luciferin-ME demethylation, luminescence; series mostly up to 57 µM
Procedure, shortened: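 20nM CYP1A2 with 100uM Luciferin-ME (at Km) in 100mM KPO4; compound preincubated 10 min, NADPH regeneration added, 60 min at room temperature. Luciferin quantified by luminescence after detection reagent; normalized to 57 uM furafylline.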

Chain of Glucocorticoid receptor (Homo sapiens) (P04150 whole entry, looked up, the tested form may be a part): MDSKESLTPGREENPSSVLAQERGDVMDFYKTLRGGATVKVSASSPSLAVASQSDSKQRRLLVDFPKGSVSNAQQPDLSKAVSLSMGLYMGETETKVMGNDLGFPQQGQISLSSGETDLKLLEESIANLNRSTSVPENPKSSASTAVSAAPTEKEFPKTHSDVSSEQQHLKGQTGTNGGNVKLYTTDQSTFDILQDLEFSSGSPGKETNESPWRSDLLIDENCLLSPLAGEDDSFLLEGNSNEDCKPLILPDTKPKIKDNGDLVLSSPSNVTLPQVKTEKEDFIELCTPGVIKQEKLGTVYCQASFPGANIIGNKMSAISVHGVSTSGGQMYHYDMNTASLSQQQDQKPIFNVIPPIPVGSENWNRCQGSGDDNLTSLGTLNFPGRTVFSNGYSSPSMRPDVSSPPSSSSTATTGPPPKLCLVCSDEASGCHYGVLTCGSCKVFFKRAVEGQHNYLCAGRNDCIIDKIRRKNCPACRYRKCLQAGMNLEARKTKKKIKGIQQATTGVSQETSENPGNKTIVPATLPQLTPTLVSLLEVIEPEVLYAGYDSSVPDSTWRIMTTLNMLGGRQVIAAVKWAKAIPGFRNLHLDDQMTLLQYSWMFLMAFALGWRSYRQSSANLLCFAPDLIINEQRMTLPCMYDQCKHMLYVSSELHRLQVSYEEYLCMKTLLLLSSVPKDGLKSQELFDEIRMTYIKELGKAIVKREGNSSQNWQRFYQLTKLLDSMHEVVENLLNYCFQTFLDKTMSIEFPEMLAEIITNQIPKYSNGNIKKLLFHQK
Chain of Rap guanine nucleotide exchange factor 3 (Homo sapiens) (O95398 whole entry, looked up): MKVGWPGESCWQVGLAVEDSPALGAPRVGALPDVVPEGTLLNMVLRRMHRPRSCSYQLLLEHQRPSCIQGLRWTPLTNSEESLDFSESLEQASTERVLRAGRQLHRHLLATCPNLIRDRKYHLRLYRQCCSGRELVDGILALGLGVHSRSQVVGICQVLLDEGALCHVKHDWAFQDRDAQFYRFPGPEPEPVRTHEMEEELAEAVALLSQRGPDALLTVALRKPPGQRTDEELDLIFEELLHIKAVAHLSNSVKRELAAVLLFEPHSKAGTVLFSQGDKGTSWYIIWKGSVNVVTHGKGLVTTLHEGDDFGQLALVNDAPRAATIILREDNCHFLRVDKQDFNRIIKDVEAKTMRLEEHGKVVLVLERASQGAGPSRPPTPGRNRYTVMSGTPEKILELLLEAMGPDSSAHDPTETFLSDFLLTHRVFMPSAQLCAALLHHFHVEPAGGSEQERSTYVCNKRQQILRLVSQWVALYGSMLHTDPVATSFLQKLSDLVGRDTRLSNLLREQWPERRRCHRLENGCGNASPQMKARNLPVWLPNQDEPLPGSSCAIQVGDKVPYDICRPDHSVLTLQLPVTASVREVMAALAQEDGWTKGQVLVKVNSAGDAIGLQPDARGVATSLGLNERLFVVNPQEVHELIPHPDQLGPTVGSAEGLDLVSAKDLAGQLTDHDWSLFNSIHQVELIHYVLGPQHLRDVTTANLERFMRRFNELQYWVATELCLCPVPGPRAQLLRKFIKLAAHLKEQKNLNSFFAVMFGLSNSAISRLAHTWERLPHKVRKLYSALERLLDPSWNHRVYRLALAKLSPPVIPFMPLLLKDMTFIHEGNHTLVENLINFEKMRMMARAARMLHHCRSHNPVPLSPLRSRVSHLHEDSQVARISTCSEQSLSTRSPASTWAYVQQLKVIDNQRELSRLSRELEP
Chain of Rap guanine nucleotide exchange factor 4 (Homo sapiens) (Q8WZA2 whole entry, looked up): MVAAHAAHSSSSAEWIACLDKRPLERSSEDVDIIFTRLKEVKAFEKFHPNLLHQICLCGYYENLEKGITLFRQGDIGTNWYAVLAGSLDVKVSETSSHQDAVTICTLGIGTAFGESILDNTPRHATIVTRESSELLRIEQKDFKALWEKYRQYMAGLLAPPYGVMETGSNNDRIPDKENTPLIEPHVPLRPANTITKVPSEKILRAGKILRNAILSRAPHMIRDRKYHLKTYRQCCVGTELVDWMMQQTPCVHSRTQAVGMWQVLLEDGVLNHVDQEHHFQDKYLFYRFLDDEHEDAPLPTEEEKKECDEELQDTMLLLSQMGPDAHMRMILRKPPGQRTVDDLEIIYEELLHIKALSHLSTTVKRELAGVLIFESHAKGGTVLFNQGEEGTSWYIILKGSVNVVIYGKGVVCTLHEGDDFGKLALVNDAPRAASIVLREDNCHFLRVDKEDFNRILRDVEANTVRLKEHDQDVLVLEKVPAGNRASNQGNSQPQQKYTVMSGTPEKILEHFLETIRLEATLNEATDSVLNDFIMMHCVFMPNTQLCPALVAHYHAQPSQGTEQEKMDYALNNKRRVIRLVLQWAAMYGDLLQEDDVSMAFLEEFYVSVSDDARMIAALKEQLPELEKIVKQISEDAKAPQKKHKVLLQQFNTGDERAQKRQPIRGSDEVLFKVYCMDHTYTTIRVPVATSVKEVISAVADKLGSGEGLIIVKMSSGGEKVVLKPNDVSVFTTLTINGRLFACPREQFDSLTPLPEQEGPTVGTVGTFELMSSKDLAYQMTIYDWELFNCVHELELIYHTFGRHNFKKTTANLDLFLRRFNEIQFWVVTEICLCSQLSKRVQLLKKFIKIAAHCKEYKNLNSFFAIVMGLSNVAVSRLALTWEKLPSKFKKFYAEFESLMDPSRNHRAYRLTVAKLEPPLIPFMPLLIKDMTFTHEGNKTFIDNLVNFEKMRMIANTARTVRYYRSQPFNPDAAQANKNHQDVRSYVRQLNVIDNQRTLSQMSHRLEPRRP
Chain of Cytochrome P450 3A4 (Homo sapiens) (P08684 whole entry, looked up): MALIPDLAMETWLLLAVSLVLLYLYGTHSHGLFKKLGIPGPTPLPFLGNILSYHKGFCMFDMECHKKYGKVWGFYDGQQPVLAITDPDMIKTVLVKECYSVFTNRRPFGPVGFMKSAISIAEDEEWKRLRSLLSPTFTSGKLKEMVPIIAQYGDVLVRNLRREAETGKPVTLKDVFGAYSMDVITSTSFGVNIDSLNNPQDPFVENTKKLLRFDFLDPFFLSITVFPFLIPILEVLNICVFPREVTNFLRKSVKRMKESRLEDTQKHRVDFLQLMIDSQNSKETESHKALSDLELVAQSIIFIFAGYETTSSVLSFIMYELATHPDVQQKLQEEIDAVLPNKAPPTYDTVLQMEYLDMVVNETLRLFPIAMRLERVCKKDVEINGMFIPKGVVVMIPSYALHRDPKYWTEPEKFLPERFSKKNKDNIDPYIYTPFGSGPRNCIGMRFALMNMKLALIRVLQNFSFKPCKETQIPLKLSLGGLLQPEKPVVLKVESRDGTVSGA
Chain of 3',5'-cyclic-AMP phosphodiesterase 4B (Homo sapiens) (Q07343 whole entry, looked up): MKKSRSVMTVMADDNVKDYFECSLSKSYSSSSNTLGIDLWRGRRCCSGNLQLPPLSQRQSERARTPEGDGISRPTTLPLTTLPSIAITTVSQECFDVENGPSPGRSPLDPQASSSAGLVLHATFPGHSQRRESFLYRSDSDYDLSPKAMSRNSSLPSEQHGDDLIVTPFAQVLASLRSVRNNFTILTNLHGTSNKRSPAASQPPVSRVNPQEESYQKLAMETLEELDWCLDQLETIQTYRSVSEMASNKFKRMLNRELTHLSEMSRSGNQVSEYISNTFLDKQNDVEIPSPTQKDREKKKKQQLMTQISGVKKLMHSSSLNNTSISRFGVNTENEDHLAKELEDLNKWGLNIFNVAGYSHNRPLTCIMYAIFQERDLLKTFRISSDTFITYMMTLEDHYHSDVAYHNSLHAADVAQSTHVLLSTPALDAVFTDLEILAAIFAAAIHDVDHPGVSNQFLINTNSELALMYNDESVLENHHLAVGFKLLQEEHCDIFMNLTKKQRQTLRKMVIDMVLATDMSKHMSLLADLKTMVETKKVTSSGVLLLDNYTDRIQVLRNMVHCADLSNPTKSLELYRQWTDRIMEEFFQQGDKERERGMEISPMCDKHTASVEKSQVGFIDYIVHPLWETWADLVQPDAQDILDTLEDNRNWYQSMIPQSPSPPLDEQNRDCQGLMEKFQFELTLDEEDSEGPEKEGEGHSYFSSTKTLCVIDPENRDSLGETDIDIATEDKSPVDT
Chain of Lysosomal acid glucosylceramidase (Homo sapiens) (P04062 whole entry, looked up): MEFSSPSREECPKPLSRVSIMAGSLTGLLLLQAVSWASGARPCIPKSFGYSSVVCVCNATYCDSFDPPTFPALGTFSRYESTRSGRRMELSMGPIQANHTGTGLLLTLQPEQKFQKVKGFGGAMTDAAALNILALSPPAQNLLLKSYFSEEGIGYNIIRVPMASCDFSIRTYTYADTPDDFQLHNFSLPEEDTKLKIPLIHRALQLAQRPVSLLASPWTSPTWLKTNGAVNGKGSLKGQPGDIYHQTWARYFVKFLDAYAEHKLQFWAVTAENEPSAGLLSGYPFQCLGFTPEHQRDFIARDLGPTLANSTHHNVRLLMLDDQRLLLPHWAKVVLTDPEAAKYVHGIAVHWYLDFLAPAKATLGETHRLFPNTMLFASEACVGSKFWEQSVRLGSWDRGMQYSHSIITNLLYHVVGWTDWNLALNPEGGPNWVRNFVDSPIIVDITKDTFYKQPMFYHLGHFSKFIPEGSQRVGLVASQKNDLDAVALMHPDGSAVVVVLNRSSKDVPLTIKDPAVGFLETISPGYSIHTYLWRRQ
Chain of Cytochrome P450 1A2 (Homo sapiens) (P05177 whole entry, looked up): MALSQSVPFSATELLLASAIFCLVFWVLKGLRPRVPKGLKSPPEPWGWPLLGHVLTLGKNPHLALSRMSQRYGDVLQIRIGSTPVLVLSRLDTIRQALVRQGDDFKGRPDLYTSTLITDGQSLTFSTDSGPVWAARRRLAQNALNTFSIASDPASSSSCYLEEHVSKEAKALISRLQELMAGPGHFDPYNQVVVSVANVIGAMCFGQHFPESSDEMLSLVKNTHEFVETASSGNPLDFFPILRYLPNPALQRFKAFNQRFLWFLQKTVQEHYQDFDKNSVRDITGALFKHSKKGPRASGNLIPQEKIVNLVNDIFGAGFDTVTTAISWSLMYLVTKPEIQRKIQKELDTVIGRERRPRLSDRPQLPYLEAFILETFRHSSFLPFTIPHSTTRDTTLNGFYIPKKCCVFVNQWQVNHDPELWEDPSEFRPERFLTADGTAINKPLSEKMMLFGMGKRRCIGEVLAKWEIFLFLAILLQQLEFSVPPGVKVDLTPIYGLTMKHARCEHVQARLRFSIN

Nc1nc(N)c(-c2cccc(C(F)(F)F)c2)c(Cc2cccc(C(F)(F)F)c2)n1
active: Potency [9] 2.51 µM
inactive: Potency [1] > 11.4 µM | activity change, negative = inhibition [2] 11.9% | outcome [3] | Potency [4] > 46 µM | Potency [5] > 9.22 µM | activity change, negative = inhibition [6] 3.36% [at 11.4 µM] | Potency [7] | activity change, positive = activation [8] -31.2% [at 11.4 µM] | Potency [10] | Potency [11] | Potency [12] | Potency [13]

CC(C)C(=O)Nc1nc2c(s1)CC(C(C)(C)C)CC2 (configuration not stated)
inactive: Potency [10] | Potency [11] | Potency [12] | Potency [13]

O=C(NCc1ccc(OC(F)(F)F)cc1)C1CC(c2ccccc2C(F)(F)F)=NO1 (configuration not stated)
inactive: Potency [10] | activation [11] 4.05% [at 17.1 µM, percent relative to cAMP agonist control] | Potency [12] | activation [13] 3.19% [at 30.8 µM]

C/C=C\C=C/C(=O)Nc1cccc(C2=NOC3(C2)C[C@H](C(N)=O)N(C(=O)c2ccc(OC)cc2)C3)c1 (some centres not stated)
inactive: Potency [10] | Potency [11] | Potency [14]

COCc1nc2ccccc2n1Cc1ccc(C(C)(C)C)cc1
inactive: Potency [10] | Potency [11] | Potency [12] | Potency [13]

Cc1cc2c(cc1C)C(c1ccccc1OC(C)C)CC(=O)N2 (configuration not stated)
inactive: Potency [10] | Potency [11] | Potency [13]
active: Potency [12] 33.8 µM

COc1ccc(OC)c(NC(=O)c2nc(S(=O)(=O)Cc3ccccc3)ncc2Cl)c1
inactive: Potency [10] | Potency [11] | Potency [14]

Nc1cc(OC(=O)c2cccs2)nn1S(=O)(=O)c1ccc(F)cc1
inactive: Potency [10] | Potency [11] | Potency [13]
active: Potency [12] 84.9 µM

COc1cc(/C=N/NS(=O)(=O)c2ccc3ccccc3c2)ccc1OCc1ccc(C(=O)O)cc1
inactive: Potency [10] | Potency [11] | Potency [14]

C#Cc1ccc([C@@H]2C=C(C(=O)NCc3ccccc3)O[C@H](OCC)[C@H]2CCCO)cc1
inactive: Potency [10] | Potency [11] | Potency [14]

O=C(Nc1ccncc1)c1cc2ccccc2cc1O
inactive: Potency [10] | Potency [11] | Potency [14]

Cc1ccc(/C=N/Nc2cc(C)nc(NCc3ccccc3)n2)cc1
inactive: Potency [10] | Potency [11] | Potency [14]

O=c1c(O)c(-c2ccccc2)oc2ccc3occc3c12
active: Potency [15] 3.16 µM | Potency [12] 5.55 µM
inactive: outcome [8] | Potency [16] | Potency [17] | Potency [10] | Potency [11]

CC(C)=CCc1c2c(c3occ(-c4ccc(O)cc4)c(=O)c3c1O)C=CC(C)(C)O2
inactive: outcome [8] | Potency [16] | Potency [17] | Potency [10] | Potency [11] | Potency [12]

O=C(CSc1n[nH]c(-c2ccccc2)n1)c1ccc(O)c(O)c1
inactive: Potency [10] | Potency [11] | Potency [12] | Potency [13]

O=Nc1c(O)n(Cc2cccc(C(F)(F)F)c2)c2ccccc12
active: Potency [12] 47.8 µM
inactive: Potency [10] | Potency [11] | Potency [13]

O=C(CSc1nnc(-c2cccs2)n1Cc1ccco1)Nc1ccc2c(c1)OCO2
inactive: Potency [10] | Potency [11] | Potency [12] | Potency [13]

O=C(COC(=O)c1cccc(NS(=O)(=O)c2ccc(F)c(F)c2)c1)NC(=O)NC1CCCC1
inactive: Potency [10] | Potency [11] | Potency [12] | Potency [13]

CCOc1ccc2nc3cc(N=Nc4ccc(N)nc4N)ccc3c(N)c2c1
inactive: Potency [1] > 11.4 µM | activity change, negative = inhibition [2] 4.95% | outcome [3] | Potency [4] > 46 µM | activity change, negative = inhibition [6] -7.05% [at 11.4 µM] | Potency [7] | Potency [10] | activation [11] 2.08% [at 17.1 µM, percent relative to cAMP agonist control] | Potency [12]
active: Potency [18] 0.794 µM

CCn1cc(CN2CCc3c([nH]c4ccccc34)C2c2cccc(OC)c2)c(C)n1 (configuration not stated)
inactive: Potency [10] | activation [11] -1.07% [at 17.1 µM, percent relative to cAMP agonist control] | Potency [12] | activation [13] 8.44% [at 30.8 µM]

O=C(O)c1cccc(Nc2ccc([N+](=O)[O-])c3nonc23)c1
inactive: Potency [10] | Potency [11] | Potency [12] | Potency [13]

CC(C)(C)OC(=O)N1CCC(c2c(C(=O)NCCN3CCC(Cc4ccccc4)CC3)cnn2-c2cccc(Cl)c2)CC1
inactive: Potency [10] | Potency [11] | Potency [12] | Potency [13]
